Measured values published in PubChem BioAssay (Tox21).
Results filed as inconclusive are left out. Active and inactive are the calls of the source. Unless noted, calls come from the whole dose curve; as a rule, active = well fitted curve in the direction sought with a large enough effect in the repeat runs; inconclusive = weak or mixed curves; inactive = no such curve, though single readings can be large; an effect the other way counts as inactive or inconclusive.

How the values were obtained:
[1] = qHTS assay to identify small molecule antagonists of the estrogen receptor alpha (ER-alpha) signaling pathway using the BG1 cell line in the presence of 0.1 nM 17-beta-estradiol - cell viability counter screen (AID 1259241); note: nearly all actives have a fitted effect of over 40% in size
In short: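 CellTiter-Fluor read (30 min, 37C) on ER-alpha/ERE-luc VM7Luc4E2 cells; 22 hr compound treatment; agonist 0.1 nM E2 final; same-well multiplex.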

[2] = qHTS assay to identify small molecule antagonists of the androgen receptor (AR) signaling pathway using the MDA cell line in the presence of 0.5 nM R1881 - cell viability counter screen (AID 1259242); note: nearly all actives have a fitted effect of over 45% in size
In short: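 Live-cell protease fluorescence, CellTiter-Fluor, 30 min at 37C. Cells: MDA-kb2, 3,000/well, preincubated 5 hr. Compounds plus 0.5 nM R1881 final, 16 hr, 37C, 0% CO2.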

[3] = target: Estrogen receptor (Homo sapiens) (UniProt P03372); experiment: qHTS assay to identify small molecule antagonists of the estrogen receptor alpha (ER-alpha) signaling pathway using the BG1 cell line in the presence of 0.1 nM 17-beta-estradiol (AID 1259244); note: nearly all actives have a fitted effect of over 50% in size
In short: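 Luminescence after ONE-Glo (30 min, room temperature) measured ERE-luciferase activity in VM7Luc4E2 cells treated 22 h with compound and 0.1 nM final 17beta-estradiol as stimulator.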

[4] = qHTS assay to identify small molecule HDAC inhibitors - cell viability counter screen (AID 1259365); note: series mostly up to about 92 µM; nearly all actives have a fitted effect of over 50% in size
In short: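 To flag cytotoxic hits, 1,500 wild-type HCT-116 cells per well, plated the day before, receive test compounds for 2hr at 37 C before CellTiter-Glo reagent and a luminescence read.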

[5] = qHTS assay to identify small molecule agonists of the sonic hedgehog signaling (Shh) pathway - cell viability counter screen (AID 1259366); note: nearly all actives have a fitted effect of over 50% in size
In short: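 Fluorescence from CellTiter-Fluor reports live cells in this counter screen. NIH/3T3-derived Gli1-Luc reporter cells receive test compounds for 24hr at 37C; reagent goes in at 23hr.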

[6] = qHTS assay to identify small molecule antagonists of the sonic hedgehog signaling (Shh) pathway - cell viability counter screen (AID 1259367); note: nearly all actives have a fitted effect of over 55% in size
In short: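 Conditioned medium drove Shh signaling in 3T3 Gli1-Luc cells exposed to compounds at 37C and 5% CO2. Viability was determined from CellTiter-Fluor fluorescence, with reagent incubated 1 hr after 23 hr of treatment.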

[7] = qHTS assay to identify small molecule agonists of the sonic hedgehog signaling (Shh) pathway (AID 1259368; calls by dose curve;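 note: NIH/3T3-derived 3T3Gli1-Luc cells carrying a stable Gli1-driven firefly luciferase reporter; series mostly up to about 92 µM; nearly all actives have a fitted effect of over 15% in size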)
In short: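 Read-out: firefly luciferase luminescence from a Gli1 response element reporter stably integrated in NIH/3T3-derived 3T3Gli1-Luc cells, measured 30 min at room temperature after reagent addition. Compound exposure lasted 24 hr at 37 C, 5% CO2.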

[8] = qHTS assay to identify small molecule antagonists of the sonic hedgehog signaling (Shh) pathway (AID 1259369; calls by dose curve; note: nearly all actives have a fitted effect of over 45% in size)
In short: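 Luminescence readout: firefly Luc under Gli1 response element in 3T3Gli1-Luc cells (NIH/3T3 clone). Antagonist mode, stimulation by conditioned medium; compound exposure 24hr at 37 C, 5% CO2.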

[9] = target: Estrogen receptor beta (Homo sapiens) (UniProt Q92731); experiment: qHTS assay to identify small molecule agonists of the estrogen receptor beta (ER-beta) signaling pathway (AID 1259377; active = well fitted activation curve with a large enough effect in the signal ratio in the repeat runs, not every such curve was filed as active; the % refers to the signal ratio)
In short: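 Screening used GripTite ER-beta-UAS-bla cells held in 2% charcoal-stripped FBS medium. After overnight (16 hr) compound incubation at 37C, beta-lactamase activity was detected with a FRET substrate by fluorescence.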

[10] = target: Estrogen receptor beta (Homo sapiens) (UniProt Q92731); experiment: qHTS assay to identify small molecule antagonists of the estrogen receptor beta (ER-beta) signaling pathway (AID 1259378; active = well fitted inhibition curve with a large enough effect in the signal ratio in the repeat runs, not every such curve was filed as active; the % refers to the signal ratio)
In short: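 ER-beta-UAS-bla HEK293T (GripTite) cells in 2% charcoal-stripped FBS medium were preincubated 6 hr at 37C, dosed with compound, then stimulated with 1 nM E2 (final) for 16 hr; beta-lactamase reporter read by B/G FRET fluorescence after 2 hr substrate loading.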

[11] = qHTS assay to identify small molecule agonists of the androgen receptor (AR) signaling pathway in the presence of an antagonist - cell viability counter screen (AID 1259379);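 note: MDA-kb2 human breast cancer cells carrying an MMTV luciferase reporter; series mostly up to about 92 µM; nearly all actives have a fitted effect of over 25% in size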
In short: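 Viability counter screen: CellTiter-Fluor fluorescence, measured in the same wells as the luciferase read-out. MDA-kb2 cells, 3,000/well, with nilutamide at 3.0uM final and compounds at 15 concentrations, 16 hr at 37C, 0% CO2.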

[12] = qHTS assay to identify small molecule agonists of the estrogen receptor beta (ER-beta) signaling pathway - cell viability counter screen (AID 1259380); note: nearly all actives have a fitted effect of over 30% in size
In short: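 Luminescence read-out (CellTiter-Glo, 30 min, room temp) taken in the same wells as the beta-lactamase reporter assay; ER-beta-UAS-bla HEK293T cells exposed to DMSO-dissolved compounds for 16 hr at 37C in 2% charcoal-stripped FBS medium.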

[13] = target: Estrogen receptor (Homo sapiens) (UniProt P03372); experiment: qHTS assay to identify small molecule agonists of the estrogen receptor alpha (ER-alpha) signaling pathway in the presence of an antagonist (AID 1259383; calls by dose curve; note: top concentration of the series differs between compounds; nearly all actives have a fitted effect of over 15% in size)
In short: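 Luciferase luminescence (ONE-Glo, 30min at room temperature) measured in VM7Luc4E2 cells after 22hr compound exposure at 15 concentrations, with 10.0nM ICI-182,780 final present; cells express endogenous ER-alpha and carry four EREs upstream of luciferase.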

[14] = qHTS assay to identify small molecule agonists or antagonists of the thyroid stimulating hormone receptor (TSHR) signaling pathway - wild type cell line counter screen (AID 1259384; calls by dose curve)
In short: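 Wild-type HEK293 cells were plated 18 h at 37 C/5% CO2, pin-dosed with compound plus Ro20-1724 medium, held 30 min at room temperature, then given cAMP-d2 and anti-cAMP-cryptate; fluorescence was read after 1 h. Fifteen concentrations, triplicate.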

[15] = target: Thyrotropin receptor (Homo sapiens) (UniProt P16473); experiment: qHTS assay to identify small molecule antagonists of the thyroid stimulating hormone receptor (TSHR) signaling pathway (AID 1259385; calls by dose curve; note: nearly all actives have a fitted effect of over 20% in size)
In short: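 TSHR-HEK293 cells were plated and held 18 h at 37C/5% CO2, then given compound plus Ro20-1724 and stimulated with TSH at 1.5 ng/mL final. After 30 min at room temperature, cAMP was detected with cAMP-d2/anti-cAMP-cryptate (1 h) by fluorescence.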

[16] = qHTS assay to identify small molecule HDAC inhibitors (AID 1259364);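 note: wild-type HCT-116 cells with endogenous class I/II HDAC activity; top concentration of the series differs between compounds; nearly all actives have a fitted effect of over 45% in size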
In short: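 HCT-116 (wild type), 1,500 cells/well, overnight; compound 2 hr 37C 5% CO2; HDAC-Glo I/II reagent 30 min RT; luminescence readout.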

[17] = qHTS assay to identify small molecule antagonists of the estrogen receptor beta (ER-beta) signaling pathway - cell viability counter screen (AID 1259382); note: series mostly up to about 92 µM; nearly all actives have a fitted effect of over 55% in size
In short: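 Luminescent ATP read-out (CellTiter-Glo, 30 min, RT) taken in the same wells as the bla reporter assay. HEK293T ER-beta-UAS-bla cells in 2% charcoal-stripped FBS were exposed to compounds with 1nM E2 for 16 hr at 37C.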

[18] = qHTS assay to identify small molecule phospholipidosis (PLD) inducers (AID 1259344; active = well fitted curve in the direction sought with a large enough effect; an effect the other way counts as inactive or inconclusive)
In short: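 After 4 h attachment on collagen I, HepG2 cells were dosed with compound alongside LipidTOX Red, kept 24 h at 37 C, fixed, and imaged for lamellar phospholipid pits.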

Measured: Potency

Estrogen receptor beta (Homo sapiens), sequence (Q92731 whole entry, looked up): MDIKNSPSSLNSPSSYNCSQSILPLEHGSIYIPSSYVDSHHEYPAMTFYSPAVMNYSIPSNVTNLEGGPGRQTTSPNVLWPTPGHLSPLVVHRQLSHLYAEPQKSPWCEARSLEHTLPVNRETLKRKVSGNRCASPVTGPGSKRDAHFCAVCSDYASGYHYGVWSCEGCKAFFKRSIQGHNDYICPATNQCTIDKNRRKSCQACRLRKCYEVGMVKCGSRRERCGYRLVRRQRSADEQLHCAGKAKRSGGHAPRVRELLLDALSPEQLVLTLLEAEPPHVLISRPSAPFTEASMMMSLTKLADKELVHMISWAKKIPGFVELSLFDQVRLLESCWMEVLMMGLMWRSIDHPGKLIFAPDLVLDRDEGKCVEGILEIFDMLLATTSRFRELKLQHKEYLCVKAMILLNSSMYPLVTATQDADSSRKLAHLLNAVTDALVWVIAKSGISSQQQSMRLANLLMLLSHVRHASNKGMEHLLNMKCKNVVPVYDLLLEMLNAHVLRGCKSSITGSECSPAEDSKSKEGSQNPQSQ
Thyrotropin receptor (Homo sapiens), sequence (P16473 whole entry, looked up): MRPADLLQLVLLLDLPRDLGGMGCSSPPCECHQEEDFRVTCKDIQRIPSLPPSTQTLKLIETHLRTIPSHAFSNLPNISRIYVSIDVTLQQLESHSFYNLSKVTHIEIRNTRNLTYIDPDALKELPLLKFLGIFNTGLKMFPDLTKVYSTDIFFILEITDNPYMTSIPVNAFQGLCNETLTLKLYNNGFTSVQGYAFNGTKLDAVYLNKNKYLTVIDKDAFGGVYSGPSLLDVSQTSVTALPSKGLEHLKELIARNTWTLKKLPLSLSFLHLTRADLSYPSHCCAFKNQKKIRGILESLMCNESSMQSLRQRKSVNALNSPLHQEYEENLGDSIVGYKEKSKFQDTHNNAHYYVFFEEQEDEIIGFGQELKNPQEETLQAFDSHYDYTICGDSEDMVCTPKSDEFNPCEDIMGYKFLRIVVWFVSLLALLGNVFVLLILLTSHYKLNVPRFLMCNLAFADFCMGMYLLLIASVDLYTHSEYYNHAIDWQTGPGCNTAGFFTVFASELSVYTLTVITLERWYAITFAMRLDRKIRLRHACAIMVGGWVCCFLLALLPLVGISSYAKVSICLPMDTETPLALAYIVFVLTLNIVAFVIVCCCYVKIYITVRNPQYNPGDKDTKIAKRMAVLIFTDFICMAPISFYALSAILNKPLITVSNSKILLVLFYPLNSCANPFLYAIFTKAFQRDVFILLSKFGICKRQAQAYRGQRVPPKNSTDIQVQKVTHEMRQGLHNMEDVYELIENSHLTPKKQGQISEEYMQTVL
Estrogen receptor (Homo sapiens), sequence (P03372 whole entry, looked up): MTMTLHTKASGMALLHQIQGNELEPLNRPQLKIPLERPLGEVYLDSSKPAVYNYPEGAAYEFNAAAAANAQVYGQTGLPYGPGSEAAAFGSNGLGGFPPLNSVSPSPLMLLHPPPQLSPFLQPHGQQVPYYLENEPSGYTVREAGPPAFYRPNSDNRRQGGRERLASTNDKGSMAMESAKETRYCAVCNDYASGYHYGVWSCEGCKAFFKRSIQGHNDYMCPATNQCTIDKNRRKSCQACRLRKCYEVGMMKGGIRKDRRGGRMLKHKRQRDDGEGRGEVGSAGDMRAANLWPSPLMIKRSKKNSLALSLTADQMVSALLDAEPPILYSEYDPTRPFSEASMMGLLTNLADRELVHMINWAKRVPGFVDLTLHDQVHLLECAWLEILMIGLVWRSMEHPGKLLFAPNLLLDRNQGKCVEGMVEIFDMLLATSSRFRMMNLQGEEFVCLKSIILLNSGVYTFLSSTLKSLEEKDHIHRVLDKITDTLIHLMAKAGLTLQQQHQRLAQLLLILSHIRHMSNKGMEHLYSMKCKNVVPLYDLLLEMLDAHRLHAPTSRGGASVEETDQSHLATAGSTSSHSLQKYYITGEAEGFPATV

CN(C)c1ccc(C=O)cc1
inactive: [1] | [2] | [3] | [4] | [5] | [6] | [7] | [8] | [9] | [10] | [11] | [12] | [13] | [14] | [15]

CCCOC(OCCC)OCCC
inactive: [1] | [2] | [16] | [4] | [5] | [6] | [7] | [8] | [9] | [10] | [11] | [12] | [17]

CC(=O)Nc1ccc(S(=O)(=O)Cl)cc1
inactive: [1] | [2] | [16] | [4] | [5] | [6] | [7] | [8] | [9] | [10] | [11] | [12] | [17]

C=C(C)C(=O)OCC(C)(C)COC(=O)C(=C)C
inactive: [1] | [2] | [3] | [16] | [4] | [5] | [7] | [8] | [9] | [10] | [11] | [12] | [13]

CC(COC(C)(C)C)OCCCO (stereo not given)
inactive: [1] | [2] | [16] | [4] | [5] | [6] | [7] | [8] | [9] | [10] | [11] | [12] | [17] | [14] | [15]

Cc1ccccc1OCC(O)CO (stereo not given)
inactive: [1] | [2] | [18] | [16] | [4] | [5] | [7] | [8] | [9] | [10] | [11] | [12] | [17] | [14] | [15]

CCNC(=O)C1CC(C)CCC1C(C)C (stereo not given)
inactive: [1] | [2] | [3] | [16] | [4] | [5] | [7] | [8] | [11] | [12] | [17] | [13] | [14] | [15]

COC(=O)CCc1ccc(OCC(O)CNC(C)C)cc1 (stereo not given)
inactive: [1] | [2] | [18] | [16] | [4] | [5] | [7] | [8] | [9] | [10] | [11] | [12] | [17] | [14] | [15]

FC(F)(F)c1ccccc1-n1ccnc1
inactive: [1] | [2] | [18] | [16] | [4] | [5] | [6] | [7] | [8] | [11] | [12] | [17]
